Cruzain inh Det = blocks cruzain activity in presence of Triton detergent; 200,000 tested, 0.43% active; purified cruzain, Z-FR-AMC fluorescence, 0.01% Triton; P25779; Potency, µM, without a hit: max response, negative = inhibition, most hits filed as inhibitors;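 also: plate controls were neutral wells for no effect and buffer without enzyme for full effect; nearly all actives have a fitted effect of over 40% in size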
Target sequence (P25779 123-467 limits assumed): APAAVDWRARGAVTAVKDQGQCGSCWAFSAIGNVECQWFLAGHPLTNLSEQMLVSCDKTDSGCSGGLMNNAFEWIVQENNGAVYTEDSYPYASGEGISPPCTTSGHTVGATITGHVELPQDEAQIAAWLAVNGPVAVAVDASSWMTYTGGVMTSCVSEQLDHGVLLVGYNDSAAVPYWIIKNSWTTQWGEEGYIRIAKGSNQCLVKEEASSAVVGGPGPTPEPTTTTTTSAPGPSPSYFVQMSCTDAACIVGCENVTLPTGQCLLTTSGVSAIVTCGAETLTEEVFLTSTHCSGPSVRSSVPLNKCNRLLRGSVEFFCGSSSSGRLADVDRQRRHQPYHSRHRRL
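Sodium acetate buffer (100 mM, pH 5.5) containing 5 mM DTT and 0.01% Triton X-100 hosted 1.5 nM cruzain and test compound for 15 min at room temperature. Cleavage of 2 uM Z-FR-AMC was then tracked by fluorescence.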
Cruzain noTriton = blocks cruzain activity in detergent-free assay; purified cruzain, Z-FR-AMC fluorescence, no detergent; 200,000 tested, 2.3% active; AID 1476; Potency, µM, inactives show max response, negative = inhibition, actives largely listed as inhibitors;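 also: plate controls were enzyme without inhibitor for no effect and buffer without enzyme for full effect; nearly all actives have a fitted effect of over 40% in size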
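Detergent-free condition (0.00005% Triton X-100) in acetate buffer pH 5.5 with DTT. 1.5 nM enzyme and compound were pre-mixed 15 min, then 2 uM Z-FR-AMC substrate added; reaction progress from fluorescence change between first and third reads (60 s).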
Papain counter = papain (Carica papaya) inhibition counter-screen | Potency, µM, for inactives: max response, negative = inhibition, usual class: inhibitors | 410 tested, 41% active | purified papain, Z-FR-AMC fluorescence cleavage | AID 2161 | shares compounds with Cruzain inh Det;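 also: 0% = no-compound wells and -100% = no-enzyme wells; nearly all actives have a fitted effect of over 35% in size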
Target sequence (P00784 whole entry, looked up): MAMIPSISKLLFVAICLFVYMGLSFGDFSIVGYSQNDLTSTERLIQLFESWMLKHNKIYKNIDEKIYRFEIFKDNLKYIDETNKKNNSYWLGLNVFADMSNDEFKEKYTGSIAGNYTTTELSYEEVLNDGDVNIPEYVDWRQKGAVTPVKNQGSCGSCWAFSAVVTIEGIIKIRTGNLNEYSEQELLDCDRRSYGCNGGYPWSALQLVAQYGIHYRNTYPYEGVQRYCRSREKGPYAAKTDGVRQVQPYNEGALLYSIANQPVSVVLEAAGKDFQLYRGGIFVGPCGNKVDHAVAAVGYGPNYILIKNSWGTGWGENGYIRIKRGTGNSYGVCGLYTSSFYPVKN
* = called active by the depositor; ? = inconclusive; . = no result given. Rows were chosen to be rich in hits. Some 2.5% of all compounds tested hit in one or more screens of this group. Calls follow the shape of the dose curve; as a rule, active = well fitted curve in the direction sought with a large enough effect; inconclusive = small, poorly fitted or top-dose-only effect, or another doubt; inactive = no such curve, though single readings can be large; an effect the other way counts as inactive or inconclusive. Potency is read from the fitted curve at half-maximal effect.

SMILES	Cruzain inh Det	Cruzain noTriton	Papain counter
COC(=O)c1ccc(NC(=O)COc2ccccc2OC)cc1	-1%	-3%	.
O=C(NC1CCCC1)c1cc2c(ccc3ccccc32)o1	-15%	-4%	.
CCn1nc(-c2ccccc2C)nc2c(=O)n(C)c(=O)nc1-2	.	.	-9%
COc1ccc(-c2nc3ccccc3s2)cc1NC(=O)c1cc2ccccc2o1	-1%	4%	.
CCOc1ccc(-c2cc(NC(=O)Nc3cccc(C(C)=O)c3)c(C(=O)OC)s2)cc1	-2%	20%	.
COc1cccc2c1C(=O)CC(c1ccccc1)O2 (configuration not stated)	-2%	3%	.
Cc1c(C(=O)NCc2cccc(Br)c2)oc2ccc3c(c12)C(=O)CC(C)(C)O3	-5%	-16%	.
COCCCNc1oc(-c2ccc(COc3ccccc3C)o2)nc1C#N	-7%	?	.
Cc1onc(-c2ccccc2Cl)c1C(=O)Nc1nnc(-c2ccc(Cl)cc2Cl)s1	-2%	?	.
CC(NC(=O)C12CC3CC(CC(C3)C1)C2)C(=O)N/N=C/C1=C(N2CCOCC2)C(=C\c2cccc([N+](=O)[O-])c2)/CC1 (configuration not stated)	-7%	-21%	.
COc1ccc(NC(=O)C2CCN(S(=O)(=O)c3ccc4c(c3)CCCC(=O)N4)CC2)cc1Cl	-3%	1%	.
Cn1nc(-c2ccc(F)cc2)nc2c(=O)n(C)c(=O)nc1-2	.	.	-4%
Cc1ccc2c(CC(=O)Nc3ccc(S(=O)(=O)N4CCCCC4C)cc3)coc2c1C (configuration not stated)	-6%	?	.
CCn1c2ccc(F)cc2c2nnc(SCCN3CCCCC3)nc21	14µM*	13µM*	25µM*
O=C(CCn1cnnn1)Nc1ccccc1	2%	0%	.
COC(=O)c1ccc(C(=O)NC(=S)Nc2nc3c(s2)CC(C)CC3)cc1 (configuration not stated)	-3%	6%	.
CCc1c(C)[nH]c2c1C(=O)[C@H](CN1CCOCC1)CC2	1%	-2%	.
COc1ccc2cc3cc(C(=O)NCCCN4CCOCC4)oc3nc2c1	32µM*	?	16µM*
CC(C)COC(=O)c1nnsc1NC(=O)Nc1ccccc1	3%	16µM*	12%
Cc1ccc(/C=C(\NC(=O)c2ccccc2)C(=O)NC(Cc2ccccc2)C(=O)O)cc1 (configuration not stated)	-3%	-1%	.
CCOc1ccc(C2C(C#N)=C(N)SC(N)=C2C#N)cc1OCC	-11%	-1%	.
Cc1ccc(C(=O)COC(=O)c2ccccc2NC(=O)c2ccccc2)cc1[N+](=O)[O-]	-3%	?	.
CC(=O)c1cccc(NC(=O)C2CCN(c3nnc(-n4cccc4)s3)CC2)c1	-6%	1%	.
CC(=O)c1ccc(NC(=O)Cn2c(=O)oc3cc(S(=O)(=O)N4CCCCC4)ccc32)cc1	-1%	1%	.
O=C(CNC(=O)C1CCCCC1)OCC(=O)c1ccc(-c2ccccc2)cc1	.	.	-19%
SMILES	Cruzain inh Det	Cruzain noTriton	Papain counter
O=C(CNC(=O)C1CCCCC1)OCC(=O)c1cccc(Cl)c1	.	.	14µM*
Cc1cccc(C)c1Nc1c(-c2ccc(Cl)s2)nc2ncccn12	-9%	-4%	.
Cc1ccc(S(=O)(=O)N[C@@H](CCCCN)C(=O)CCl)cc1	0.79µM*	1µM*	4µM*
COc1ccc(C(C)=O)cc1CSc1nc2ccccc2c(=O)n1-c1ccccc1	-10%	-20%	.
CCc1ccc(C(=O)COC(=O)CNC(=O)C2CCCCC2)cc1	.	.	-21%
O=c1c2sc3ccccc3c2n(Cc2cccc(Cl)c2)c(=O)n1Cc1ccco1	-11%	?	.
CN1CCN(c2oc(/C=C/c3ccc(F)cc3)nc2C#N)CC1	25µM*	25µM*	.
O=C(CNC(=O)C1CCCCC1)OCC(=O)c1ccc([N+](=O)[O-])cc1	.	.	16µM*
CCOc1ccc(C(=O)Nc2cccc(-c3nc4cccnc4s3)c2C)cc1OCC	-4%	9%	.
O=C(NCc1ccccc1Cl)c1cccc(C(F)(F)F)c1	-5%	-2%	.
O=C(Nc1ccc(N2CCCC2)cc1)c1ccc(Br)o1	?	7.9µM*	26%
COc1ccc(CNC(=O)COC(=O)c2ccc3c(c2)OCCO3)cc1	0%	-1%	.
Cc1ccc(N2C(=O)C3C(C2=O)C(C(=O)c2ccc(Cl)cc2)N2CCCC32)cc1 (configuration not stated)	-12%	-4%	.
NC(=O)C(OC(=O)CNC(=O)C1CCCCC1)c1ccccc1 (configuration not stated)	.	.	13µM*
O=C(Nc1ccc(Cl)c(-c2nc3cc(Cl)ccc3o2)c1)c1cc2ccccc2o1	0%	?	.
COc1cc(CNC(=O)c2sc3ncccc3c2-n2cccc2)cc(OC)c1OC	-5%	?	.
CN(C)c1nc(C#N)nc(N(C)C)n1	.	.	11µM*
O=S(=O)(O)c1cc(N=[N+]([O-])c2cc(S(=O)(=O)O)c3ccccc3c2)cc2ccccc12	-18%	?	.
CCN(CCCNC(=O)c1ccc(Sc2ccc(Cl)cc2)c(NC(C)=O)c1)c1ccccc1	0%	0%	.
Cc1ccc2[nH]c(=O)c(CN(Cc3ccco3)Cc3nnnn3Cc3ccco3)cc2c1	.	.	-3%
COc1ccc(/C=C/C(=O)Nc2ccc(-n3nncc3-c3ccc(Br)cc3)cc2)cc1OC	.	.	-20%
Cc1sc(NC(=O)CN2CCOCC2)nc1-c1ccc2c(c1)CCN2S(=O)(=O)c1ccccc1	-4%	?	.
COc1cccc(CN2C(=O)c3ccccc3Sc3ccc(C(=O)NCCc4ccc(Cl)cc4)cc32)c1	-3%	20µM*	8%
CCOc1ccc(N/N=C(/C#N)C(N)=O)cc1	-9%	-21%	.
O=c1oc2ccccc2cc1-c1csc(Cc2nc(-c3ccc(Br)cc3)cs2)n1	2%	3.2µM*	20%
SMILES	Cruzain inh Det	Cruzain noTriton	Papain counter
Cc1ccc2[nH]c(=O)c(CN(CCCO)Cc3nnnn3Cc3ccccc3)cc2c1	.	.	-5%
COc1ccccc1-c1nc(S(=O)(=O)c2ccccc2)c(N2CCC(C)CC2)o1	-10%	8%	.
CCC1CCCCN1C(=O)Cn1c(=O)oc2cc(S(=O)(=O)N3CCCCC3)ccc21 (configuration not stated)	1%	4%	.
C=CCn1c(O)c(C2=c3ccccc3=NC2=O)s/c1=N/c1nccs1	-5%	8%	.
COc1cccc(Nc2ncc3nc(CCc4ccccc4)c(=O)n(C[C@H]4CCCO4)c3n2)c1	-9%	-11%	.
Cn1ccc2cc(S(=O)(=O)N3CCN(C(=O)Nc4ccc(F)cc4F)CC3)ccc21	-4%	-4%	.
Cc1ccc(C(=O)COC(=O)CCC(=O)Nc2ccc(Oc3cc(C)ccc3C(C)C)cc2)cc1	-10%	25%	.
Cc1nn(-c2ccccc2)c(N2CCCCC2)c1/C=N/O	1%	-9%	.
CC1(C)Cc2c(C#N)c(N3CCN(C(=O)c4ccco4)CC3)nc(-c3ccco3)c2CS1	28µM*	16µM*	3.5µM*
Cc1ccc(Cl)cc1NC(=O)c1nnn(Cc2ccccc2)c1N	-4%	-1%	.
Cn1nc(-c2cccnc2)nc2c(=O)n(C)c(=O)nc1-2	.	.	3%
N#Cc1c(NC(=O)CSc2ncnc3c2cnn3-c2ccccc2Cl)sc2c1CCCC2	3%	3.2µM*	10%
COc1ccc(-c2nn3c(-c4cc(C)[nH]n4)nnc3s2)cc1	.	.	7%
Cc1ccc(N(C)C(CNS(=O)(=O)c2ccccc2)c2ccccc2)cc1 (configuration not stated)	-10%	1%	.
COC(=O)CS(=O)(=O)c1nnc([C@H](Cc2ccccc2)NC(=O)OC(C)(C)C)o1	7.1µM*	10µM*	5.6µM*
